In PubChem BioAssay (EPA / NIEHS):
Active and inactive are the calls of the source. The calls were made as follows: active = hit-call score of the fitted dose curve at least 0.9, where 1 is the maximum; inactive = score below 0.9.

What was measured:
[1] = biological target: CCAAT/enhancer-binding protein beta (Homo sapiens) (UniProt P17676); test: ATG_C_EBP_CIS: Attagene CIS-FACTORIAL HepG2 Assay for human CCAAT/Enhancer Binding Protein (C/EBP) beta (AID 2282927); details: HepG2 Attagene cis-factorial transcription factor reporter; actives raise or lower the signal
How it was run: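 Following a 24 h incubation with test chemical, transfected HepG2 cells yielded RNA whose reporter transcripts were quantified by RT-PCR and fluorescent capillary electrophoresis, with DMSO serving as baseline for bidirectional fitting.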

[2] = ATG_CMV_CIS: Attagene CIS-FACTORIAL HepG2 Assay for human CMV (Internal Marker) (AID 2282928); details: HepG2 CMV promoter reporter, transcription factor profiling; actives raise or lower the signal;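 also: endpoint acts as a background internal control marker rather than a target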
How it was run: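 HepG2 cells transiently transfected with multiple cis-regulated reporter units; 24 h compound exposure. Reporter mRNA quantified by RT-PCR, 6-FAM primer-extension labeling, HpaI digestion and capillary electrophoresis; bidirectional fitting against DMSO baseline.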

[3] = ATG_DR4_LXR_CIS: Attagene CIS-FACTORIAL HepG2 Assay for human Liver X Receptor (LXR), DR4 submotif (AID 2282929); details: HepG2 Attagene DR4 cis-reporter, mRNA transcription; actives raise or lower the signal
How it was run: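 Cells were transfected with multiple reporter transcription units, exposed to chemicals for 24 hours, then lysed for RNA. Reporter mRNA induction was measured by RT-PCR with capillary electrophoresis detection and fitted in both directions relative to DMSO.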

[4] = biological target: Aryl hydrocarbon receptor (Homo sapiens) (UniProt P35869); test: ATG_Ahr_CIS: Attagene CIS-FACTORIAL HepG2 Assay for human Aryl Hydrocarbon Receptor (Ahr) (AID 2282930); details: HepG2 AhR cis-factorial reporter transcription; actives raise or lower the signal
How it was run: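 Values derive from bidirectional fitting against DMSO negative control. Underlying signal: cis-element reporter mRNA in transiently transfected HepG2, harvested 24 h post-dose and measured by RT-PCR plus capillary electrophoresis.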

[5] = ATG_AP_1_CIS: Attagene CIS-FACTORIAL HepG2 Assay for human Activator Protein 1 (AP-1) (AID 2282931); details: HepG2 Attagene cis-factorial AP-1 reporter mRNA; actives raise or lower the signal
How it was run: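 Endogenous transcription-factor activity in human HepG2 liver cells is read through a cis-promoter reporter transcript, sampled 24 h after dosing. Detection uses RT-PCR with capillary electrophoresis; values come from bidirectional fitting relative to DMSO.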

[6] = ATG_AP_2_CIS: Attagene CIS-FACTORIAL HepG2 Assay for human Activator Protein 2 (AP-2) (AID 2282932); details: HepG2 AP-2 cis-reporter, Attagene transcription factor profiling; actives raise or lower the signal
How it was run: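 HepG2 cells were transiently transfected with multiple cis-promoter reporter transcription units and dosed for 24 h. Reporter mRNA was measured by RT-PCR with capillary electrophoresis fluorescence; bidirectional fits relative to DMSO baseline.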

[7] = ATG_BRE_CIS: Attagene CIS-FACTORIAL HepG2 Assay for human Bone Morphogenetic Protein (BMP) Response Element (BRE) (AID 2282933); details: HepG2 BMP response element reporter, Attagene transcription factor profiling; actives raise or lower the signal
How it was run: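 HepG2 cells transiently transfected with CIS reporter units (endogenous TF activity, BMP response element), dosed 24 h. Reporter mRNA quantified by RT-PCR, fluorescent labelling and capillary electrophoresis; bidirectional fit vs DMSO baseline.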

[8] = biological target: Retinoic acid receptor alpha (Homo sapiens) (UniProt P10276); test: ATG_DR5_RAR_CIS: Attagene CIS-FACTORIAL HepG2 Assay for human Retinoic Acid Receptor Alpha (RARE), DR5 submotif (AID 2282934); details: HepG2 Attagene cis-factorial RARE DR5 reporter, mRNA; actives raise or lower the signal;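 as to AC50: reporter responds to endogenous RAR alpha beta and gamma in HepG2 not RARA alone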
How it was run: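 Endpoint fitted in both directions relative to DMSO as negative control. It reflects DR5 cis-element reporter mRNA induction in transiently transfected HepG2 cells, measured 24 h after dosing through RT-PCR and fluorescent capillary electrophoresis.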

[9] = biological target: Transcription factor E2F1 (Homo sapiens) (UniProt Q01094); test: ATG_E2F_CIS: Attagene CIS-FACTORIAL HepG2 Assay for human E2F Transcription Factor 1 (AID 2282935); details: HepG2 Attagene cis-reporter, E2F reporter RNA transcripts; actives raise or lower the signal
How it was run: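 HepG2 cells transiently transfected with multiplexed cis-element reporter units, dosed for 24 h. Reporter mRNA measured by RT-PCR, 6-FAM primer-extension labeling, HpaI digestion and capillary electrophoresis; bidirectional fit versus DMSO baseline.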

[10] = ATG_E_Box_CIS: Attagene CIS-FACTORIAL HepG2 Assay for human Enhancer Box (E-box) (AID 2282936); details: HepG2 E-box cis-reporter transcription, actives raise or lower the signal
How it was run: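 HepG2 cells transiently transfected with multiplexed cis-element reporter units sensing endogenous transcription factor activity; 24 h compound exposure. Reporter mRNA measured by RT-PCR, 6-FAM primer extension, HpaI digestion and capillary electrophoresis; bidirectional fit versus DMSO.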

[11] = ATG_EGR_CIS: Attagene CIS-FACTORIAL HepG2 Assay for human Early Growth Response 1 (EGR1) (AID 2282938); details: HepG2 Attagene CIS-FACTORIAL EGR reporter mRNA; actives raise or lower the signal
How it was run: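 Endogenous TF activity in HepG2 liver cells was gauged through cis-promoter reporter constructs transiently transfected. After 24 h dosing, reporter mRNA was quantified by RT-PCR and capillary electrophoresis, and curves fitted in both directions versus DMSO.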

[12] = ATG_ERE_CIS: Attagene CIS-FACTORIAL HepG2 Assay for Estrogen Response Element (ERE) (AID 2282940); details: HepG2 ERE cis-reporter, Attagene RNA transcript; actives raise or lower the signal
How it was run: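 HepG2 cells transiently transfected with multiplexed cis-element reporter units, measuring endogenous transcription factor activity; ERE reporter mRNA quantified after 24 h exposure by RT-PCR, fluorescent labelling, HpaI digestion and capillary electrophoresis. Bidirectional change versus DMSO.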

[13] = ATG_Ets_CIS: Attagene CIS-FACTORIAL HepG2 Assay for human Erythroblast Transformation Specific (ETS) (AID 2282941); details: HepG2 ETS cis-reporter transcription, actives raise or lower the signal
How it was run: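 HepG2 cells transiently transfected with cis-promoter reporter transcription units were dosed for 24 h; reporter mRNA was measured by RT-PCR, 6-FAM primer extension, HpaI digestion and capillary electrophoresis, with bidirectional fitting against DMSO baseline.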

[14] = biological target: Hepatocyte nuclear factor 3-beta (Homo sapiens) (UniProt Q9Y261); test: ATG_FoxA2_CIS: Attagene CIS-FACTORIAL HepG2 Assay for human Forkhead box A2 (FOXA2) (AID 2282942); details: HepG2 cis-reporter transcription factor activity, 24 h; actives raise or lower the signal
How it was run: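 Endogenous transcription factor activity was read in HepG2 cells carrying transiently transfected cis-promoter reporter units. After 24 h dosing, reporter mRNA was quantified by RT-PCR and capillary electrophoresis, and values fitted bidirectionally versus DMSO.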

[15] = ATG_FoxO_CIS: Attagene CIS-FACTORIAL HepG2 Assay for human Forkhead box O (FoxO) (AID 2282943); details: HepG2 Attagene cis-reporter, FoxO element, mRNA; actives raise or lower the signal
How it was run: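 Values reflect reporter mRNA induction or loss in HepG2 cells 24 h post-dosing, fitted bidirectionally with DMSO as negative control and baseline. Detection used RT-PCR and fluorescence capillary electrophoresis.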

[16] = ATG_GATA_CIS: Attagene CIS-FACTORIAL HepG2 Assay for human GATA Binding Protein (AID 2282944); details: HepG2 GATA cis-element reporter, Attagene multiplex mRNA; actives raise or lower the signal
How it was run: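 HepG2 cells transiently transfected with multiplexed cis-element reporter units measure endogenous GATA activity; after 24 h compound exposure, reporter mRNA quantified by RT-PCR and capillary electrophoresis. Changes fitted in both directions vs DMSO.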

[17] = ATG_GLI_CIS: Attagene CIS-FACTORIAL HepG2 Assay for human Zinc Finger Protein GLI1 (AID 2282945); details: HepG2, Attagene cis-factorial reporter mRNA, GLI element; actives raise or lower the signal
How it was run: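 HepG2 cells transiently transfected with cis-promoter multiplexed reporter units report endogenous transcription factor activity. After 24 h chemical exposure, reporter mRNA was quantified by RT-PCR, 6-FAM labelling, HpaI digestion and capillary electrophoresis, with bidirectional fitting against DMSO.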

[18] = ATG_M_61_CIS: Attagene CIS-FACTORIAL HepG2 Assay for M61 Transcription Factor (Internal Marker) (AID 2282937); details: HepG2 Attagene CIS-FACTORIAL M61 internal marker reporter; actives raise or lower the signal
How it was run: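 Cells were transfected with reporter units under cis-regulatory promoters, treated with chemicals for 24 h, then lysed for RNA. Reporter transcripts were quantified by RT-PCR and capillary electrophoresis, and activity was fitted bidirectionally against DMSO.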

[19] = ATG_M_19_CIS: Attagene CIS-FACTORIAL HepG2 Assay for M19 Transcription Factor (Internal Marker) (AID 2282939); details: HepG2 Attagene CIS-FACTORIAL M19 internal marker reporter; actives raise or lower the signal
How it was run: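 HepG2 cells transiently transfected with cis-regulated multiplexed reporter units, dosed 24 h. Reporter mRNA quantified by RT-PCR and capillary electrophoresis; internal background marker fitted bidirectionally versus DMSO.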

Measured: AC50

Aryl hydrocarbon receptor (Homo sapiens), sequence (P35869 whole entry, looked up): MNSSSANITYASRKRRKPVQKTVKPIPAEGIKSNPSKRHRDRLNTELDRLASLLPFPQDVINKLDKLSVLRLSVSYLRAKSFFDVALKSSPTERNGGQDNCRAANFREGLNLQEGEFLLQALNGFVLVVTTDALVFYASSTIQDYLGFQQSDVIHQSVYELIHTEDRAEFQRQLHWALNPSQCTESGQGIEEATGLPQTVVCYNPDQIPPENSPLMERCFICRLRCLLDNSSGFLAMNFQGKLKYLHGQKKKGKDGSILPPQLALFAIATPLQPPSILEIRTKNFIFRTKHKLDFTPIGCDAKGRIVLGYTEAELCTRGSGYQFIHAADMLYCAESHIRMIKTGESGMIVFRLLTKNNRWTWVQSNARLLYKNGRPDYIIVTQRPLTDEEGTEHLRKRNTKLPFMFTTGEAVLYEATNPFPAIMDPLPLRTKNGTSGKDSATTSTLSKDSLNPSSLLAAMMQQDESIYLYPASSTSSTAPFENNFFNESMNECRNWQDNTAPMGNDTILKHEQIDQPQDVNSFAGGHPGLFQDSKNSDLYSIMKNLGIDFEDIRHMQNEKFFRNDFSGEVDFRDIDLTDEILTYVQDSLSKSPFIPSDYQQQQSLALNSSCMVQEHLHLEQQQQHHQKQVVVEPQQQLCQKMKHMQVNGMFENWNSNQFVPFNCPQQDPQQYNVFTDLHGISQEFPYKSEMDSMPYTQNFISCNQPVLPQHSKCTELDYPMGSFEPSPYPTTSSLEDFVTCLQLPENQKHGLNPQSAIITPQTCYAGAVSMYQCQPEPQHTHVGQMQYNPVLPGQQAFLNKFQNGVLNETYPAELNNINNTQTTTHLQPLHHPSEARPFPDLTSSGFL
Retinoic acid receptor alpha (Homo sapiens), sequence (P10276 whole entry, looked up): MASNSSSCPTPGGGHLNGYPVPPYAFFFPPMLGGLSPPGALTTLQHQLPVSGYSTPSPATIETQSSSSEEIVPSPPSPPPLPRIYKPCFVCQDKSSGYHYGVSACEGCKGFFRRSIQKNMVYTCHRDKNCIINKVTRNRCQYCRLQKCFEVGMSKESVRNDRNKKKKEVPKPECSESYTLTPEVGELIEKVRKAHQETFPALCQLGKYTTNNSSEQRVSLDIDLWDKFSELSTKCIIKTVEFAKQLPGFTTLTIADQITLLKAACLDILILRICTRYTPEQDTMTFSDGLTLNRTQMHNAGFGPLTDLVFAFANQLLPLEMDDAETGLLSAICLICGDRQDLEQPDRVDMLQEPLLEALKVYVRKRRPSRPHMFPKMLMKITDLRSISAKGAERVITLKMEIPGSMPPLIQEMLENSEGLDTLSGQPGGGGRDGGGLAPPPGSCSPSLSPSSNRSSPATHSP
Transcription factor E2F1 (Homo sapiens), sequence (Q01094 whole entry, looked up): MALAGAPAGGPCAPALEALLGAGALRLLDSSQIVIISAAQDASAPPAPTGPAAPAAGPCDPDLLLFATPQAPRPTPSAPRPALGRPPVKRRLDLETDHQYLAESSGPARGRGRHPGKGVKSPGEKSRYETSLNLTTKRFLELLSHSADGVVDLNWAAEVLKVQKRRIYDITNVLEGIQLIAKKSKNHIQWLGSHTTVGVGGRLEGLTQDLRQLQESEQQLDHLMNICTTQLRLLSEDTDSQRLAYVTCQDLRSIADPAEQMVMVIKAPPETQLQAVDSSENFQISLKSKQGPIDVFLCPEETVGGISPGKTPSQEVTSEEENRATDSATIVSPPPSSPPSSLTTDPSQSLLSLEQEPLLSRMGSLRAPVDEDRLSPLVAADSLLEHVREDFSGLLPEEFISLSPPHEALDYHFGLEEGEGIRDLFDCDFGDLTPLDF
CCAAT/enhancer-binding protein beta (Homo sapiens), sequence (P17676 whole entry, looked up): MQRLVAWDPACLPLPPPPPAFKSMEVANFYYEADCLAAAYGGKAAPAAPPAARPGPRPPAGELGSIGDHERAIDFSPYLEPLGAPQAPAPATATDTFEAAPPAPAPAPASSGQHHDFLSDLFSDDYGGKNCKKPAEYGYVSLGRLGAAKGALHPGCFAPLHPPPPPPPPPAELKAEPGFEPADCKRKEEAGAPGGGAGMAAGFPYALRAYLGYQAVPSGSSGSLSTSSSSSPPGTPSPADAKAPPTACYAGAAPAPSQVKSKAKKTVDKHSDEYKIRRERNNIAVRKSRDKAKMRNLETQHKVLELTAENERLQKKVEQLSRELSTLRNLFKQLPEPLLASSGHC
Hepatocyte nuclear factor 3-beta (Homo sapiens), sequence (Q9Y261 whole entry, looked up): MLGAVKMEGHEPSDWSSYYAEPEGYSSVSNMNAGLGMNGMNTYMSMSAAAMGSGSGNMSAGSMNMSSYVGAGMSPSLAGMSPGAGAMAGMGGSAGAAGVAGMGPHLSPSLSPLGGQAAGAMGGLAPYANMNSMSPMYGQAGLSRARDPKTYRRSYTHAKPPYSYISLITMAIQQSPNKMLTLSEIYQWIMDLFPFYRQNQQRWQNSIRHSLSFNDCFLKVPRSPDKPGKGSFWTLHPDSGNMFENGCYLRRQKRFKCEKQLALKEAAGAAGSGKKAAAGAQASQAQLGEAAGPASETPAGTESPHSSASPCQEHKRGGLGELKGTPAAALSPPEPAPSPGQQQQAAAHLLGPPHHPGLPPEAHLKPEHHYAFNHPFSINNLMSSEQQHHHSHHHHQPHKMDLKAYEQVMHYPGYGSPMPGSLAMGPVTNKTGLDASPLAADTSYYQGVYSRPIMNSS

COS(=O)(=O)c1ccc(C)cc1
not listed: [18] | [19]
inactive: all other assays above

CCC1(c2ccc(N)cc2)CCC(=O)NC1=O (centres undefined)
not listed: [8] | [19]
inactive: all other assays above

COP(=S)(OC)Oc1cc(Cl)c(Cl)cc1Cl
active: [4] 11.3 µM | [5] 41.8 µM | [7] 64.5 µM | [12] 75.6 µM
not listed: [19]
inactive: all other assays above

Nc1ccc(Cl)cc1C(=O)c1ccccc1
active: [3] 49.5 µM | [11] 26.3 µM
not listed: [8] | [17]
inactive: all other assays above

O=C(OC1CCCCC1)c1ccccc1C(=O)OC1CCCCC1
active: [2] 74.7 µM | [3] 13.7 µM | [4] 17.4 µM | [5] 38.1 µM | [7] 67.5 µM | [9] 187 µM | [11] 25.1 µM | [12] 29.2 µM
not listed: [17] | [18]
inactive: all other assays above

CCCCCCCCSC(=O)Oc1cc(Cl)nnc1-c1ccccc1
active: [2] 171 µM | [3] 159 µM | [5] 122 µM | [8] 100 µM | [13] 162 µM | [15] 141 µM | [16] 149 µM
not listed: [18]
inactive: all other assays above

C1CCC(NC2CCCCC2)CC1
active: [12] 28.8 µM
not listed: [17] | [18]
inactive: all other assays above

Cc1ccc2ccccc2c1C
active: [4] 6.24 µM
not listed: [5] | [12]
inactive: all other assays above

CCN1CCC2(CC1)COc1cc3c(cc12)N(C(=O)c1ccc(-c2ccc(-c4nnc(C)o4)cc2C)cc1)CC3
active: [2] 5.81 µM
not listed: [17]
inactive: all other assays above

O=C1CCCN1
not listed: [8]
inactive: all other assays above

COc1ccc(C=O)cc1
not listed: [8]
inactive: all other assays above

CC(=O)C(Cl)C(=O)N(C)C (centres undefined)
active: [13] 100 µM
not listed: [8] | [17] | [19]
inactive: all other assays above

BrCCBr
not listed: [17] | [19]
inactive: all other assays above

C(=NC1CCCCC1)=NC1CCCCC1
active: [3] 33.4 µM | [7] 2.69 µM | [10] 33.4 µM | [11] 3.17 µM
not listed: [19]
inactive: all other assays above

Nc1ccc(N=Nc2ccc(-c3ccc(N=Nc4c(S(=O)(=O)O)cc5cc(S(=O)(=O)O)c(N=Nc6ccccc6)c(O)c5c4N)cc3)cc2)c(N)c1
active: [7] 4.8 µM
not listed: [6] | [12] | [17]
inactive: all other assays above

CCOC(=O)CP(=O)(OCC)OCC
not listed: [8]
inactive: all other assays above

ClCC(Cl)CCl
not listed: [4] | [6] | [12] | [18]
inactive: all other assays above

O=[N+]([O-])c1ccc(O)c([N+](=O)[O-])c1
not listed: [12] | [18]
inactive: all other assays above
